High-throughput results as filed in PubChem BioAssay.
Compounds with a hit are over-represented: about 6.8% of the library has one in this group of screens.
Spn MK inh: S. pneumoniae MK inhibitors, primary screen, biochemical, PK/LDH-coupled NADH absorbance. inhibition, % at 10 µM. purified MK, PK/LDH-coupled NADH absorbance 340 nm. actives 0.48% (n = 65,000). AID 555, 2006. mevalonate kinase [Streptococcus pneumoniae D39];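 active = ranked among the strongest by inhibition in the single 10 µM screen, a fixed top-ranked set picked for dose follow-up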
Abs 340nm: compound light absorbance at 340 nm, profiling panel, artefact control, biochemical, MLSMR library, data from PS, PMK, MK assays. fold change at 10 µM. compound absorbance at 340 nm, fold over control. AID 708, 2007. 65,000 tested, under 10 active;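 active = at 10 µM dose, initial 340 nm absorbance at least 2 fold that of control wells; inactive = change under 2 fold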;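 also: initial absorbance extrapolated from kinetic A340 decline of NADH oxidation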
DPM-DC inhibit: S. pneumoniae DPM-DC inhibitors, primary screen, biochemical, PK/LDH-coupled NADH fluorescence. diphosphomevalonate decarboxylase (Streptococcus pneumoniae D39). purified DPM-DC. calls only at 10 µM. actives 0.49% (n = 65,000). AID 556, 2006;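 active = the 320 compounds with the highest percent inhibition in the single-dose primary screen, excluding strongly autofluorescent ones, cut at about 32% in these data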;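 also: kinetic rate of NADH fluorescence loss reporting ADP formed by the decarboxylase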
NADH coupling: inhibitors of PK/LDH coupling enzymes, profiling panel, artefact control, biochemical, MLSMR library. AID 774, 2007. coupled PK/LDH NADH assays, four targets. actives 0.02% (n = 65,000). IC50, µM (series often up to 10 µM), for the others: at the highest dose inhibition;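 active = single-dose screening hits from any of four coupled enzyme assays that gave an IC50 when retested across doses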;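 also: the DPM-DC format reads NADH fluorescence rather than 340 nm absorbance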
Autofluor 339: intrinsic fluorescence of library compounds, ex339/em460 – biochemical, MLSMR library, data from DPM-DC assay, artefact control, profiling panel; compound autofluorescence, ex339/em460 nm, NADH buffer; active compounds read high; 1 = no-compound wells, NADH background; AID 709, 2007; fluorescence fold increase at 10 µM; actives 5.5% (n = 65,000);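 active = at 10 µM, mean starting fluorescence two-fold or more over control wells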;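 also: signal is the first read of a kinetic run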
Spn PMK inh: S. pneumoniae PMK inhibitors, primary screen, biochemical, mevalonate pathway, pilot trial included; phosphomevalonate kinase (Streptococcus pneumoniae D39); actives 0.49% (n = 65,000); purified PMK, PK/LDH-coupled NADH absorbance 340 nm; AID 539, 2006; inhibition, % at 10 µM;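 active = top-ranked compounds by inhibition in the single 10 µM screen, taking a fixed number of the strongest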;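 also: 0% = full reaction with DMSO carrier and 100% = background rate without enzyme reaction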
An asterisk follows results filed as active.

CCCCOc1ccc(OCCNS(=O)(=O)N(C)C)cc1 was read as Spn MK inh 6, Abs 340nm 1, DPM-DC inhibit inactive, NADH coupling 6%, Autofluor 339 1.1 and Spn PMK inh 11.
Screening CCN(CC)CCNC(=O)c1sc2nc(-c3ccccc3)cn2c1C returned Spn MK inh 0, Abs 340nm 1, DPM-DC inhibit inactive, NADH coupling 6%, Autofluor 339 1.1 and Spn PMK inh 18.
For Cc1oc2ncnc(N)c2c1C the results were Spn MK inh 11, Abs 340nm 0.98, DPM-DC inhibit inactive, NADH coupling 7%, Autofluor 339 1.2 and Spn PMK inh 10.
`COc1ccc(CN(Cc2cc3cc4c(cc3[nH]c2=O)OCO4)C(=O)NC2CCCCC2)cc1` gave Spn MK inh 12, Abs 340nm 1, DPM-DC inhibit inactive, NADH coupling 7%, Autofluor 339 2.5* and Spn PMK inh 0.
For COCCNC(=O)CSc1nc2cc(OC)c(OC)cc2c(=O)n1CCC1=CCCCC1 the results were Spn MK inh 1, Abs 340nm 1, DPM-DC inhibit inactive, NADH coupling 5%, Autofluor 339 1.1 and Spn PMK inh 13.
CN(C)c1ccc(CNCCC2(O)CCOC(C)(C)C2)cc1 (stereo not given) was read as Spn MK inh 41*, Abs 340nm 1, DPM-DC inhibit inactive, NADH coupling 11%, Autofluor 339 1.1 and Spn PMK inh 61*.
`CCn1cc(C(=O)N2CCOCC2)c(=O)c2cc(S(=O)(=O)N(C)C3CCCCC3)ccc21` gave Spn MK inh 1, Abs 340nm 1, DPM-DC inhibit inactive, NADH coupling 5%, Autofluor 339 1 and Spn PMK inh 8.
`c1ccc2c(c1)nc(Nc1ccc3c(c1)OCO3)c1nnnn12` gave Spn MK inh 0, Abs 340nm 1, DPM-DC inhibit inactive, NADH coupling 3%, Autofluor 339 1.2 and Spn PMK inh 8.
For COC(=O)c1[nH]c2ccc(F)cc2c1NC(=O)CCN1CCN(Cc2ccc3c(c2)OCO3)CC1 the results were Spn MK inh 7, Abs 340nm 1.1, DPM-DC inhibit inactive, NADH coupling 6%, Autofluor 339 2* and Spn PMK inh 5.
CC1=C(C(=O)OCCOC(C)C)C(c2cccnc2)C2=C(CCCC2=O)N1 (stereo not given) was read as Spn MK inh 2, Abs 340nm 1.1, NADH coupling 2%, Autofluor 339 2.2* and Spn PMK inh 1.
For Cc1ccc(N2CC(C(=O)NCc3ccccn3)CC2=O)cc1 (stereo not given) the results were Spn MK inh 9, Abs 340nm 1, DPM-DC inhibit inactive, NADH coupling 6%, Autofluor 339 1.1 and Spn PMK inh 5.
`CC1CN(c2oc(-c3cccs3)nc2C#N)CC(C)O1` (stereo not given) gave Spn MK inh 0, Abs 340nm 1.1, NADH coupling 7%, Autofluor 339 2.4* and Spn PMK inh 14.
O=C(c1cnn2c(C(F)(F)F)cc(-c3ccccc3)nc12)N1CCOCC1 was read as Spn MK inh 6, Abs 340nm 1.1, DPM-DC inhibit inactive, NADH coupling 10%, Autofluor 339 1.3 and Spn PMK inh 11.
For COc1cc2[nH]c3c(N4CCC(C(N)=O)CC4)ncnc3c2cc1OC the results were Spn MK inh 3, Abs 340nm 1, DPM-DC inhibit inactive, NADH coupling 12%, Autofluor 339 2.8* and Spn PMK inh 19.
`CCN(Cc1cc2cc(OC)ccc2[nH]c1=O)C(=O)Cc1ccc(OC)cc1` gave Spn MK inh 6, Abs 340nm 1, DPM-DC inhibit inactive, NADH coupling 1%, Autofluor 339 2.4* and Spn PMK inh 3.
